PubChem BioAssay (NCATS)
Where “and” joins values, the source holds several entries; their conditions need not be identical. Equal entries are not always repeated. Results filed as inconclusive are left out. Calls of active or inactive are those of the source. Unless noted, the call rests on the fitted dose curve.

How the values were obtained:
[1] = qHTS Assay for Lipid Storage Modulators (AID 1519); settings: Drosophila S3 cells, BODIPY lipid droplet/cell ratio, laser cytometry, cells loaded with oleic acid; on activity change, negative = inhibition: on the % scale 0 is the no-effect control and ±100 the full control effect
Method in brief: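 Cells seeded at 5,000 per well were treated with compounds over a concentration series and loaded with oleic acid (400 uM, as added). Lipid droplet fluorescence (488 nm excitation, 500-530 nm channel) was read by laser-scanning cytometry and normalized to 20 uM Triacsin C.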

[2] = qHTS for Inhibitors of the Functional Ribonucleoprotein Complex (vRNP) of Lassa (LASV) Arenavirus: LASV Primary Screen - GLuc reporter signal (AID 1347082; calls by dose curve; tested in HEK293 reporter line; further: on the % scale 0 is the no-effect control and ±100 the full control effect; nearly all actives have a fitted effect of over 60% in size)
[3] = qHTS for Inhibitors of the Functional Ribonucleoprotein Complex (vRNP) of Lassa (LASV) Arenavirus: Viability assay - alamar blue signal for LASV Primary Screen (AID 1347083; calls by dose curve; tested in HEK293 reporter line; further: on the % scale 0 is the no-effect control and ±100 the full control effect; nearly all actives have a fitted effect of over 80% in size)
[4] = qHTS for Inhibitors of the Functional Ribonucleoprotein Complex (vRNP) of Lymphocytic Choriomeningitis Arenaviruses (LCMV): Viability assay - alamar blue signal for LCMV Primary Screen (AID 1347085; calls by dose curve; tested in HEK293 reporter line; further: on the % scale 0 is the no-effect control and ±100 the full control effect; nearly all actives have a fitted effect of over 80% in size)
[5] = biological target: Nucleoprotein (Lymphocytic choriomeningitis virus (strain Armstrong)) (UniProt P09992); assay: qHTS for Inhibitors of the Functional Ribonucleoprotein Complex (vRNP) of Lymphocytic Choriomeningitis Arenaviruses (LCMV): LCMV Primary Screen - GLuc reporter signal (AID 1347086); further: on the % scale 0 is the no-effect control and ±100 the full control effect; nearly all actives have a fitted effect of over 70% in size
[6] = system: Zika virus NS2B-NS3 protease; assay: Primary screen GU AMC qHTS for Zika virus inhibitors (AID 1347154; active means well fitted curve in the direction sought with a large enough effect; an effect the other way counts as inactive or inconclusive;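 further: 0% = no-inhibitor control and -100% = no-enzyme control; nearly all actives have a fitted effect of over 70% in size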)
Method in brief: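 Unlinked Zika NS2B hydrophilic domain–NS3 protease complex at 25 nM in 10 mM Tris-HCl pH 8.0, 0.01% Tween 20, with an AMC peptide substrate. Fluorescence change (340/450 nm) over 15 min at room temperature, normalized to controls, fitted to 4-parameter Hill.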

[7] = qHTS for inhibitors of Rabies Virus screened against the NCATS CANVASS Library (AID 1347402); further: 0% is about no effect
[8] = Primary qHTS for inhibitors of SARS-S pseudo-typed particle cell entry (AID 1479145); further: nearly all actives have a fitted effect of over 45% in size; on activity change, negative = inhibition: on the % scale 0 is the no-effect control and ±100 the full control effect
[9] = Primary qHTS for Huh7 cytotoxicity: counterscreen for inhibitors of MERS-S pseudotyped particle cell entry (AID 1479147); settings: outcome: dose series up to 57.1 µM unless noted
[10] = Primary qHTS for inhibitors of MERS-S pseudo-typed particle cell entry (AID 1479149); further: nearly all actives have a fitted effect of over 60% in size; further: potency means the concentration at half of the fitted maximal effect
[11] = Primary qHTS for Vero E6 cytotoxicity: counterscreen for inhibitors of SARS-S pseudo-typed particle cell entry (AID 1479150); settings: outcome: dose series up to 57.1 µM unless noted
[12] = Confirmatory qHTS to identify inhibitors of SARS-CoV-2 cell entry (AID 1645844); further: potency means the concentration at half of the fitted maximal effect; nearly all actives have a fitted effect of over 45% in size
Method in brief: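 HEK293-ACE2, overnight seeding; cpd 1 h, 37C/5% CO2; + SARS-CoV-2-S MLV PP (Wuhan-Hu-1, ΔC19); 48 h; Bright-Glo luminescence. Data normalised to S PP and bald PP wells.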

[13] = Cytotoxicity counterscreen for inhibitors of SARS-CoV-2 cell entry (AID 1645845); further: nearly all actives have a fitted effect of over 50% in size
Method in brief: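 Counterscreen run in the same HEK293-ACE2 line as the pseudotyped-particle entry assay, without particles. Viability after 48 h at 37 C was read as ATP luminescence, scaled between cell-containing and cell-free wells.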

[14] = Primary qHTS to identify inhibitors of SARS-CoV-2 cell entry (AID 1645846); settings: activity change, negative = inhibition: at 57.1 µM (top of the series) unless noted; further: nearly all actives have a fitted effect of over 45% in size
Method in brief: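 Data are normalized to wells receiving SARS-CoV-2-S pseudoparticles and those given bald particles. Entry signal was luciferase luminescence in stable hACE2 Expi293F cells, 48 hr post-infection, after 1 hr compound pretreatment.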

[15] = VSVG counterscreen qHTS to identify inhibitors of SARS-CoV-2 cell entry (AID 1645847); further: potency means the concentration at half of the fitted maximal effect; nearly all actives have a fitted effect of over 65% in size
Method in brief: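 Counterscreen using VSV-G (not spike) pseudotyped MLV particles on ACE2-expressing Expi293F cells after 1 h compound preincubation; infection ran 48 h at 37 °C. Data normalized to VSV-G PP and bald-PP wells.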

[16] = Primary qHTS for small molecule stabilizers of the endoplasmic reticulum resident proteome: Secreted ER Calcium Modulated Protein (SERCaMP) assay (AID 1508630; active means well fitted curve in the direction sought with a large enough effect; an effect the other way counts as inactive or inconclusive; further: on the % scale 0 is the no-effect control and ±100 the full control effect)
Method in brief: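 The SH-SY5Y reporter protocol was run at 3 concentrations up to 38.3 uM (primary) or 11 concentrations (follow-up): 16 h compound, 100 nM thapsigargin for 4 h, then extracellular luciferase luminescence.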

[17] = Validation screen for inhibitors of Lassa infection (AID 463096); further: on the % scale 0 is the no-effect control and ±100 the full control effect
[18] = Inducers of the Endoplasmic Reticulum Stress Response (ERSR) in human glioma: Validation (AID 504836; active means well fitted curve in the direction sought with a large enough effect; an effect the other way counts as inactive or inconclusive; further: 0% is about no effect)
Method in brief: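 Stably transfected U87-MG glioma cells carrying a GRP78-based luciferase sensor; 16 h compound incubation. Luminescence end-point read 10 min after Bright-Glo addition at room temperature.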

Nucleoprotein (Lymphocytic choriomeningitis virus (strain Armstrong)), sequence (P09992 whole entry, looked up): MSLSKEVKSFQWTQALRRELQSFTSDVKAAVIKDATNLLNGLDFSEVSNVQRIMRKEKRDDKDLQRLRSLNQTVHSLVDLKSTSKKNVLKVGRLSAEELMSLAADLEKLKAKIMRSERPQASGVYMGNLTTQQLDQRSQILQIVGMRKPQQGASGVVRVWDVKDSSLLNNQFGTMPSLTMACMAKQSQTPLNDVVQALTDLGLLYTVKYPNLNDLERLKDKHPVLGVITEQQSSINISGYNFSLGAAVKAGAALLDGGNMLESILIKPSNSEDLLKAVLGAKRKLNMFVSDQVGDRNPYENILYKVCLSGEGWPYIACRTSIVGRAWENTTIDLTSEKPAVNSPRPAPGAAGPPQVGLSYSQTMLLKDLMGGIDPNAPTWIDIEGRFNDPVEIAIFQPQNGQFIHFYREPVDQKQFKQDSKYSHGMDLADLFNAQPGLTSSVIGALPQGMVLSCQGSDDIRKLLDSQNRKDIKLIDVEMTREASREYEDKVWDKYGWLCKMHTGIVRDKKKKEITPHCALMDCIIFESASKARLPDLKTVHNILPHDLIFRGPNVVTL

CN(C)Cc1c[nH]c2ccccc12
-14%: max response ([1]; measured here: cell count channel max response) | max response ([1]; measured here: lipid channel max response)
inactive: activity change, negative = inhibition ([1]; at 25.7 µM (top of the series)) -1.33% | Potency [2] | Potency [3] | Potency [4] | Potency [5] | Potency [6] | outcome [7]

COc1cc2c(cc1Cc1cccc(Cl)c1F)c(=O)c(C(=O)O)cn2[C@H](CO)C(C)C
-96.1% and -86.8%: activity change, negative = inhibition [14]
active: Potency [10] 12600 nM | Potency [12] 60.7 nM | Potency [15] 17.1 nM
inactive: Potency [2] | Potency [3] | Potency [4] | Potency [5] | Potency [8] | outcome [9] | outcome [11] | Potency [13]

CN(CCCC(=O)c1cccnc1)N=O
inactive: Potency [2] | Potency [3] | Potency [4] | Potency [5] | Potency [6]

O=C(Nc1c(Cl)cncc1Cl)c1ccc(OC(F)F)c(OCC2CC2)c1
-7.18%: activity change, negative = inhibition [14]
inactive: Potency [2] | Potency [3] | Potency [4] | Potency [5] | Potency [8] | outcome [9] | Potency [10] | outcome [11] | Potency [13]

CC1=C(/C=C/C(C)=C/C=C/C(C)=C/C=C/C=C(C)/C=C/C=C(C)/C=C/C2=C(C)C[C@@H](O)CC2(C)C)C(C)(C)C[C@H](O)C1
inactive: Potency [2] | Potency [3] | Potency [4] | Potency [5] | Potency [8] | outcome [9] | Potency [10] | outcome [11] | Potency [13]

O=C(O)Cc1c[nH]c2ccccc12
inactive: Potency [2] | Potency [3] | Potency [4] | Potency [5] | outcome [7]

C[C@]12CCC(=O)C[C@@H]1CC[C@@H]1[C@@H]2CC[C@]2(C)C=CC[C@@H]12
inactive: Potency [2] | Potency [3] | Potency [4] | Potency [5] | Potency [8] | outcome [9] | Potency [10] | outcome [11] | Potency [13]
-21.9%: activity change, negative = inhibition [14]

c1cncc(C2CCCN2)c1 (stereo not given)
inactive: Potency [2] | Potency [3] | Potency [4] | Potency [5] | Potency [6] | Potency [16]

C[C@@H]1OC(=O)[C@H]2C[C@H]3CCCC[C@@H]3[C@@H](/C=C/[C@H]3CCC[C@H](C)N3C)[C@@H]12
inactive: Potency [2] | Potency [3] | Potency [4] | Potency [5] | Potency [6]

C[C@@H](O)[C@H]1C(=O)N2C(C(=O)OCOC(=O)C(C)(C)C)=C(SC3CN(C4=NCCS4)C3)[C@H](C)[C@H]12
inactive: Potency [2] | Potency [3] | Potency [4] | Potency [5] | Potency [8] | outcome [9] | Potency [10] | outcome [11] | Potency [13]

CNCC/C=C/c1cccnc1
inactive: Potency [2] | Potency [3] | Potency [4] | Potency [5] | Potency [6]

C[Se]CC[C@H](N)C(=O)O
inactive: Potency [2] | Potency [3] | Potency [4] | Potency [5] | Potency [8] | outcome [9] inactive [at 26.4 µM] | Potency [10] | outcome [11] | Potency [13]

O=c1c(O)c(-c2ccc(O)c(O)c2)oc2cc(O)ccc12
inactive: Potency [2] | Potency [3] | Potency [4] | Potency [5] | outcome [7] | Potency [13]

O=c1cc(-c2ccc(O)c(O)c2)oc2cc(O[C@@H]3O[C@H](CO)[C@@H](O)[C@H](O)[C@H]3O)cc(O)c12
inactive: Potency [2] | Potency [3] | Potency [4] | Potency [5] | outcome [7]

COc1ccc2[nH]c3c(c2c1)CCNC3C (stereo not given)
inactive: Potency [2] | Potency [3] | Potency [4] | Potency [5] | Potency [6] | Potency [16]

O=C(O)C(O)Cc1ccc(O)c(O)c1 (stereo not given)
-13% [at 114 µM]: activity change, negative = inhibition [14]
inactive: Potency [2] | Potency [3] | Potency [4] | Potency [5] | outcome [7] | Potency [13]

NCCc1ccccc1
inactive: Potency [2] | Potency [3] | Potency [4] | Potency [5] | Potency [6] | outcome [7]

C[N+]1([O-])CCC[C@@H]1c1cccnc1 (stereo not given in full)
inactive: Potency [2] | Potency [3] | Potency [4] | Potency [5] | Potency [6] | Potency [16]

C[C@H]1CC[C@@H]2N(C1)C[C@H]1[C@@H]3C[C@H]4[C@@H](CC(=O)[C@H]5C[C@@H](O)CC[C@@]54C)[C@@H]3CC[C@H]1[C@]2(C)O
inactive: Potency [2] | Potency [3] | Potency [4] | Potency [5] | Potency [6] | Potency [16]

CC(C=CC=C(C)C=CC1=C(C)CCCC1(C)C)=CC=CC=C(C)C=CC=C(C)C=CC1=C(C)CCCC1(C)C
inactive: Potency [2] | Potency [3] | Potency [4] | Potency [5] | outcome [8] inactive [at 0.573 µM] | outcome [9] inactive [at 0.573 µM] | outcome [10] inactive [at 0.573 µM] | activity change, negative = cytotoxicity [11] 0.415% [at 0.573 µM] | outcome [13] inactive [at 0.702 µM]
-7.48% [at 0.702 µM]: activity change, negative = inhibition [14]

CO[C@@H]1[C@H](OC(=O)/C=C/C=C/C=C/C=C/C(=O)O)CC[C@]2(CO2)[C@H]1[C@@]1(C)O[C@@H]1CC=C(C)C
inactive: Potency [2] | Potency [3] | Potency [4] | Potency [5] | outcome [9] | Potency [10] | outcome [11] | Potency [13]

N[C@H](CO)C(=O)O
inactive: Potency [17] | outcome [18] | Potency [2] | Potency [3] | Potency [4] | Potency [5] | Potency [8] | outcome [9] | Potency [10] | outcome [11] | Potency [14]

Cc1cn([C@@H]2C[C@@H](O)[C@H](CO)O2)c(=O)[nH]c1=O
-18% and -32.2%: activity change, negative = inhibition [14]
inactive: Potency [2] | Potency [3] | Potency [4] | Potency [5] | Potency [8] | outcome [9] | Potency [10] | outcome [11] | Potency [13]
